# Test results as given in PubChem BioAssay (NCI).
# “And” between values parts separate entries of the source, which are not always exact repeats. Equal values may be shown once. This is part of a sample that, as a whole, favours compounds with a hit. Of some 83,000 tested, about 20% had one in any assay.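 Percent growth is the endpoint: 0 to 100 indicates growth inhibition (40 means 60% inhibition), 0 means no net growth, and negative values indicate cell death.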 A number with no mark means an inactive call. The source made the active and inactive calls.
# System: OVCAR-3 ovarian
# Assay: NCI-60 one-dose screen, 48 h (100 = growth as untreated, 0 = no growth, -100 = all killed)
# Conditions: 10 µM
# Experimental: Growth inhibition of the OVCAR-3 human tumor cell line is measured as a screen for anti-cancer activity. Cells are grown in 96 well plates and exposed to the test compound for 48 hours. Compounds are tested at a single concentration, which is 10^-5 M for most compounds. The reported endpoint is percent growth (GI% or GIPRCNT), where numbers from 0 - 100% represent growth inhibition, and numbers from -100% - 0 represent cell death. For example, a value of 40 represents 60% growth inhibition. A value of 0 means no net growth occurred over the course of the experiment. A value of -40 indicates 40% of cells at the beginning of the experiment died by the end of the experiment. A value of -100 means all cells are dead at the end of the experiment.
# NCI-60 Human Tumor Cell Lines Screen was performed using the standard one-dose NCI protocol, which is described in more detail at https://dtp.cancer.gov/discovery_development/nci-60/default.htm.
# Compounds with GIPRCNT values below 10 were considered active. Activity score was based on GIPRCNT using the following formula: […]
# Score is 0 for GIPRCNT values of 100 or above, 50 for GIPRCNT values of 0, and 100 for GIPRCNT values of -100.
row,Compound,growth
1,CN(C)C(=O)c1ccc(SC(=S)NCc2ccccc2)cc1,121%

# Same assay, conditions: 10 µM unless noted
row,Compound,growth
1,COc1cc(/C=C/C(C)=O)ccc1O,100% and 106%
2,CCC1OC(OC)C=CC1=O (stereo not given),95.4%
3,COC(=O)c1nc(=S)[nH]c(C(=O)OC)c1C(=O)c1ccc2ccccc2c1,109%
4,NC(N)=N/N=C/c1ccc([N+](=O)[O-])o1,83.1%
5,CCN(CC)CC(C)(C)C(=O)/C=C/c1ccc(Cl)c(Cl)c1,-66.3% (active)
6,N#Cc1ccc([N+](=O)[O-])o1,118%
7,O=C1C=CC(=O)N1C1c2ccccc2-c2ccccc21,35.4%
8,O=[N+]([O-])c1ccc(N=Nc2ccc(O)cc2O)cc1,54.8%
9,O=Nc1ccccc1N=O,118%
10,C[n+]1c(/C=C/c2ccc([N+](=O)[O-])cc2)ccc2ccccc21,99.5%
11,CCC(c1cccc(O)c1)C(CC)c1cccc(O)c1 (stereo not given),77.3%
12,Cc1ccnc(NC(c2ccccc2)c2ccc3cccnc3c2O)c1 (stereo not given),19.5%
13,N[C@H](C(=O)O)[C@@H]1CC(Cl)=NO1,32.4% [20 µM]
14,N#CSCc1ccc(Cl)c(CSC#N)c1,46.3%
15,CCCCCCCCCCCCCCCCOP(=O)([O-])OCC[N+](C)(C)C,33.4%
16,CN1c2ccccc2C(C)(C)C12C=Cc1cc(O)ccc1O2 (stereo not given),4.21% (active)
17,CCN1/C(=C\c2cc[n+](CC)c3ccccc23)C=Cc2ccccc21,11.8%
18,O=C(Nc1ccccc1)Oc1c(Cl)c(Cl)c(Cl)c(Cl)c1Cl,96.9% and 104%
19,Cc1ccnc2c1ccc1c(C)ccnc12,24.9%

row,Compound,growth
1,CNc1ccc(N)cc1,112%
2,O=C1N[C@H]2[C@H](CS[C@H]2CCCCC(=O)N(CCP(c2ccccc2)c2ccccc2)CCP(c2ccccc2)c2ccccc2)N1,0.222% (active)
3,COc1cc(/C=C(/C)C[N+](=O)[O-])ccc1O,85.4%
4,Cc1ccc2c(ccc3c[n+]4c5ccccc5ccc4n32)c1,-43.2% (active)
5,CC(=O)C(=Cc1ccc(C=C(C(C)=O)C(C)=O)cc1)C(C)=O,-16.2% (active)
6,Cc1ccc2nc(-[n+]3cc4ccccc4cc3C)ccc2c1,44.6%
7,CCC(CC)COC(=O)c1ccc(O)c(O)c1,78.1%
8,Nc1nc(N)c2nc(CNc3ccc(C(=O)NC(CCC(=O)O)C(=O)O)cc3)cnc2n1 (stereo not given),37.6% and 39.8%
9,O=C(O)C1C2CC3C(OC(=O)C31)C2Br (stereo not given),110% and 106%
10,CNc1ccc2c(c1)c1ccccc1n2C,102%
11,Cc1ccc(C(=Nc2ccccc2)N=P(c2ccccc2)(c2ccccc2)c2ccccc2)cc1,-37.4% (active)
12,NC1=CC(=O)c2ccccc2C1=O,82.6%
13,NC(=O)/C=C/C(=O)c1c(Cl)cccc1Cl,-81.3% (active)
14,O=C1c2ccccc2C(=O)c2sc(Nc3ccc(Cl)cc3)nc21,-39.6% (active)
15,CCCCCCCCCCCCCCCC[N+](C)(CCO)Cc1cnc[nH]1 (stereo not given),-36.9% (active)
16,Cc1ccc(N=C=C(c2ccccc2)c2ccccc2)cc1,118%
17,Cc1ccc(NS(=O)(=O)c2ccc(C)cc2)cc1,105% and 98.9%
18,Cc1cc2nc(CS)[nH]c2cc1C,82.6%
19,CCOC(=O)c1c(C)[nH]c(CO)c1C,103%

# Same assay, conditions: 100 µM
row,Compound,growth
1,CN(C)C(=O)c1ccc(SC(=S)NCc2ccccc2)cc1,46.9%
